Results reported in paper PMC4552634, “A New Set of Chemical Starting Points with Plasmodium falciparum Transmission-Blocking Potential for Antimalarial Drug Discovery” (PLoS ONE, 2015).
About 3,200 (25%) of roughly 13,000 compounds showed an effect of 50% or more. Some of the results follow.

System: P. falciparum stage V gametocytes
Design: BacTiter-Glo ATP luminescence viability of purified stage V gametocytes in 384-well plates, per cent inhibition versus DMSO
Settings: 48 h, 5 µM; inhibitor

Compound | % Inhibition [%]
c1cc2nc(CCCc3nc4ccc(C5=N[C@H]6CCCC[C@H]6N5)cc4[nH]3)[nH]c2cc1C1=N[C@@H]2CCCC[C@@H]2N1 [TCMDC-137234] | -8.612
CC(=O)Nc1ccc2[nH]cc(C3CCN(CC4CCN(C(=O)/C=C/c5ccc(Cl)c(Cl)c5)CC4)CC3)c2n1 [TCMDC-140112] | -22.97
Cc1nc(-c2cccc(Nc3ccnc4cc(-c5nccs5)ccc34)c2)no1 [TCMDC-138334] | 113.3
COc1ccc(NC(=O)/C=C/c2ccccc2Cl)cc1OCCN1CCC(N2CCCC2)CC1 [TCMDC-140919] | -16.17
COC(=O)c1ccc(CC(C)NCC(O)c2ccc(F)c(Cl)c2)cc1 (stereo not drawn) [TCMDC-131517] | 4.686
O=C(NC1CCCCC1)c1ccc(O)c(-c2cccc(C(F)(F)F)c2)c1 [TCMDC-140163] | -1.763
CC(C)c1ccc(S(=O)(=O)N(c2ccc3c(c2)OCO3)C2CCN(Cc3ccccc3)C2)cc1 (stereo not drawn) [TCMDC-134099] | -69.31
CC(C)COc1ccc(Cl)cc1Nc1nc(-c2nc3ccccc3[nH]2)cs1 [TCMDC-137041] | 2.246
CC(C)N1CCN(C(CN2CCN(CCCOc3ccccc3-c3ccccc3)CC2)c2ccc(F)cc2)CC1 (stereo not drawn) [TCMDC-135499] | 44.69
Cc1noc(-c2ccc(N3CCC(C(=O)N4CCN(C(C)C)CC4)CC3)cc2)n1 [TCMDC-136012] | 8.914
COc1ccc(OC)c(-c2ccc(=O)n(CC(=O)Nc3cccc4ccccc34)n2)c1 [TCMDC-125146] | 85.63
O=C(Nc1ccc(Cn2ncc(N3CCCNCC3)c(Cl)c2=O)cc1)Nc1ccc(C(F)(F)F)cc1 [TCMDC-133328] | -22.6
COc1ccc2nccc([C@@H](O)CN3CCC(NC(=O)C(c4ccsc4)N4CCN(c5ccccc5)CC4)CC3)c2c1 (stereo partly drawn) [TCMDC-140985] | -15.82
O=c1cc(NCCCNC2CCCc3c2cc(Cl)c(Cl)c3Cl)[nH]c2ccccc12 (stereo not drawn) [TCMDC-139478] | 2.268
CCCNCc1ccc(-c2ccc(CN(CCOC)C(=O)CCCOCc3ccccc3)cc2)nc1 [TCMDC-141543] | 33.78
CCN(CCCN1CCCCC1)c1cc(C)nc(Nc2cccc3c2CCCC3)n1 [TCMDC-132431] | 65.25
O=C(Nc1ccc(Cl)cc1)Nc1ccc(-c2cccc(-c3nc4ccccc4[nH]3)c2)cc1 [TCMDC-133187] | -14.37
COc1ccc(-c2cccc(NC(=O)c3cccc(C#N)c3)c2)cc1CN1CCC(O)CC1 [TCMDC-132626] | 84.74
COc1cccc(-c2nc(Nc3ccncc3)c3ncn(C)c3n2)c1 [TCMDC-141275] | 49.52
CCC(Cc1ccccc1)c1cc(O)c(Cc2ccc(-c3ccccc3)cc2)c(=O)o1 (stereo not drawn) [TCMDC-140730] | -3.123
Clc1cc(Cl)c2cc(CN[C@H]3CCC[C@@H]3CNc3nc4ccccc4[nH]3)[nH]c2c1 [TCMDC-139878] | 63.13
O=C(c1cc(C(=O)Nc2ccccc2F)c(=O)n(-c2ccccc2F)c1)c1cc(Cl)ccc1O [TCMDC-123625] | 90.03
Cn1nccc1C(=O)NCCNCc1ccc(-c2cccc(-c3nc4ccccc4[nH]3)c2)cc1.O=C(O)C(F)(F)F [TCMDC-132562] | -0.1444

Compound | % Inhibition [%]
Cc1[nH]c2ccccc2c(=O)c1Br [TCMDC-137427] | 12.8
Cc1[nH]c(C)c(-c2ccc(CCc3ccc(N)cc3)cc2)c(=O)c1Cl [TCMDC-135678] | 70.67
N#Cc1ccc(N2CCN(Cc3ccc(-c4ccc(-c5nc6ccccc6[nH]5)s4)cc3)CC2)nc1.O=C(O)C(F)(F)F [TCMDC-133119] | -24.51
CCn1cc(C=C2Oc3c(ccc(O)c3CN3CCCCC3)C2=O)c2cc(OC)ccc21 [TCMDC-124887] | 12.33
CC(C)(C)c1ccc(OCC(=O)NC2CCN(c3ccnc4cc(Cl)ccc34)C2)cc1 (stereo not drawn) [TCMDC-133670] | 64.95
CC(C)C[C@H](NC(=O)c1cc2ccccc2s1)C(=O)N[C@H]1CCN(Cc2ccc(OCCCN(C)C)c(Cl)c2)C1 [TCMDC-140291] | 44.54
CCCC(C)N(Cc1ccc(C(C)(C)C)cc1)C(=O)c1ccc(OC)cc1 (stereo not drawn) [TCMDC-139782] | 14.81
Cc1c(Cc2ccccc2Cl)cnc2nc(N)nc(N)c12 [TCMDC-137245] | 7.074
COc1ccc(NC(=O)/C=C/c2ccccc2Cl)cc1OCCN1CCC(c2nc3ccccc3[nH]2)CC1 [TCMDC-140921] | -39.17
O=C(Nc1ccccc1)N(Cc1ccc(-c2cccc(CNC3CCCC3)c2)cc1)C1CCN(Cc2ccccc2)CC1 [TCMDC-140601] | 107.8
O=C(/C=C/c1ccc(-c2nc3ccc(Cl)cc3[nH]2)cc1)NC1CCN(Cc2ccccc2)CC1 [TCMDC-140443] | 63
CC(Nc1cc(-c2ccccn2)nc(-c2ccccn2)n1)c1ccccc1 (stereo not drawn) [TCMDC-125420] | 24.2
CC(C)C(=O)ONC1=NC(C)(C)N(OCCCOc2cc(Cl)c(Cl)cc2Cl)C(NOC(=O)C(C)C)=N1 [TCMDC-131788] | -4.555
CCc1cn(C)c2c(N3CCCC3=O)cc(C(=O)N[C@@H](Cc3ccccc3)[C@H](O)CNC(C)(C)CCCC(C)C)cc12 [TCMDC-135199] | 78.23
Cc1cc(N2CCOCC2)nc(Nc2ccc(NC(=O)c3cccc4ccccc34)cc2)n1 [TCMDC-124962] | 3.103
COc1ccc(N(c2nc(-c3cc(Cl)ccc3Cl)cs2)C2CCNC2)cc1 (stereo not drawn) [TCMDC-136655] | 0.8137
COc1ccc2nccc([C@@H](O)CN3CCC(NCc4cc5c(F)ccc(F)c5[nH]4)CC3)c2n1 [TCMDC-140749] | 33.6
Fc1ccc2[nH]c(-c3ccc(-c4ccc(CNCCc5ccncc5)cc4)cc3)nc2c1.O=C(O)C(F)(F)F [TCMDC-132851] | -25.93
O=C(Nc1cccc([N+](=O)[O-])c1)Nc1ccc(Cl)c(C(F)(F)F)c1 [TCMDC-123511] | -89.27
CCN1CCN(c2cc(C)c3cc(NC(=O)c4ccc(OC)c([N+](=O)[O-])c4)ccc3n2)CC1 [TCMDC-123599] | 3.112
Cc1ccccc1C1CCN(C2CCC(NC(=O)/C=C/c3cc(F)ccc3F)CC2)CC1 (stereo not drawn) [TCMDC-133510] | -90.23
CCCCc1cc(N2CCC(NC(C)=O)C2)nc(Nc2ccc(C)cc2)n1 (stereo not drawn) [TCMDC-134020] | 11.89
